Measurements: article PMC12136788
Changes are numbered by the printed parent chain. Over roughly 5,800 sequences, “enrichment r” has its median near 0.68; the highest 2% begin near 11. What follows is part of a selection rich in the highest values, with near analogues and random picks from the rest.

B1: chr13:52036708:52036809:-|3pUTR|ENSG00000197168|unk|total|mutant (ssRNA)
RNA: GGGAGUUCUACAGUCCGACGAUCGCCGAACUUUUGAAUACCGCCAUUAAUAUUUUUACUUUAAAGUUUCUAUUAAGAAAUCUCCGGCCGGGCAGUCUCAUCACUUUGGGAGGCCAAGGCAGGCAGAUCAUGAGGUCAGGAGUUCAACAGAGGAUUGAGCAUCA
B2: chr1:3780741:3780842:-|3pUTR|ENSG00000130764|unk|total|mutant (ssRNA)
RNA: GGGAGUUCUACAGUCCGACGAUCCCAAGCCGCUGGGACUACAGGUGUGUGCCACUAAGCUCAGCUAAUUUUUGUAUUUUCCGCCGAGACGGGGUUUCACCAUUUUGACCAGGAUGGUCUUGAUCUCUUGACCUCAUGAUCUGUCAACAGAGGAUUGAGCAUCA
B3: chr20:45898604:45898705:+|3pUTR|ENSG00000064601|unk|total|mutant (ssRNA)
RNA: GGGAGUUCUACAGUCCGACGAUCAGAGCCCUGUACAUCCCAGACUGGGCCCAGGGUCUCCCACCGACAGCCUGGGGGCAAGUCCGCACUUUAUUCCCGCAGCAGUUCCUGAAUGGGGUGGCCUGGCCCCUUCUCUGCUUAAAGCAACAGAGGAUUGAGCAUCA
B4: chr17:47844907:47847298:-|three_prime_utr|ENSG00000189120|control|control|control (ssRNA)
RNA: GGGAGUUCUACAGUCCGACGAUCAAGGUGCGUAUUUAUUCAGGGAGGAGGAAAAGUGGUGCAGGGACAGGGAGAUGGGGCGCUAGGGGUUCUUAGUCUCUGGGGCUACUAGGCAGGAUGAAUUUGACUGGGUCGGUAGGAGCUCAACAGAGGAUUGAGCAUCA
B5: ENSG00000070961:be:win_6051|3pUTR|ENSG00000070961|bound_else_gene|NA|bound_elsewhere_windowed (ssRNA)
RNA: GGGAGUUCUACAGUCCGACGAUCCAGAAAUUUCCAGAGCAUUAUGUAGGUAGAAAAAAAUGCAAGCAAGCUGUUAAAGAUCUUGGAUCCCAUUAUAUAGUAUGUAUAGCUGAAAUCUGUAAUUCAAUCACUUUUUCUCUUUUACAACAGAGGAUUGAGCAUCA
B6: ENSG00000198589:be:win_9001|3pUTR|ENSG00000198589|bound_else_gene|NA|bound_elsewhere_windowed (ssRNA)
RNA: GGGAGUUCUACAGUCCGACGAUCUUCUUCAGCACUAAUAUUUCUGGGAUUUAAAUAGUAAUGUUUAAAUUAUGGUAAAUGUAAUUUAAAACAUCUCAAUUAAGUCUGUCUAUCAAUAUUGUUCUUCAAGCAUGUUUUAGACCUCAACAGAGGAUUGAGCAUCA
B7: chr8:23843870:23844003:-|3pUTR|ENSG00000159167|msi1|FALSE|unique (ssRNA)
RNA: GGGAGUUCUACAGUCCGACGAUCAAUUCCAGAGGACUCUGCUUAAACAAAGCAGUAUAUAAUAACUUUAUUGCAUAUAGAUUUAGUUUUGUAACUUAGCUUUAUUUUUCUUUUCCUGGGAAUGGAAUAACUAUCUCACUUCCACAACAGAGGAUUGAGCAUCA
B8: ENSG00000070961:be:win_251|CDS|ENSG00000070961|bound_else_gene|NA|bound_elsewhere_windowed (ssRNA)
RNA: GGGAGUUCUACAGUCCGACGAUCUGUUUGGAAAGAAUUUUAUACCUCCUAAAAAGCCAAAAACCUUUCUUCAAUUAGUAUGGGAAGCAUUACAAGAUGUCACUUUAAUUAUAUUAGAAAUUGCAGCCAUAGUAUCAUUGGGCCCAACAGAGGAUUGAGCAUCA
B9: chr3:167478683:167478996:-|three_prime_utr|ENSG00000174776|control|control|control (ssRNA)
RNA: GGGAGUUCUACAGUCCGACGAUCCUGCCUUUUAUUUUAUUUUAUAUUUAAACUUCAGGAAGUUUUCUCUUCAUGGGAUAAUUUAGUACUGCUUUUAUCUAUCAUCUGUCAAUUUCUCUGUAUUCUUAAUAAAAUAAAUAUUGACAACAGAGGAUUGAGCAUCA
B10: chr6:142752714:142752806:-|3pUTR|ENSG00000010818|msi1_unk|FALSE|overlapping (ssRNA)
RNA: GGGAGUUCUACAGUCCGACGAUCUUUUCUUUACUUUGCUUAUAUUCUUAUAAGCAUUUUUUAGCAGUAAUUUGUACAUAUUUUAGAAUUUGUGUAUCUGCUUUGUAAUAAAUGUAAUUUCUUUCCUUUUUUGGACACUUGGAUCAACAGAGGAUUGAGCAUCA
B11: chr17:67340809:67340863:-|CDS_3pUTR|ENSG00000197170|msi1_unk|FALSE|overlapping (ssRNA)
RNA: GGGAGUUCUACAGUCCGACGAUCACAAAACUACGCAUCUCAUAGCCAAAGAGGAGAUGAUACAUAAUCUACAAUAAGGGUCUUAGUGCUUUAGAAAAAAGUUAAAAUUGGAAGUCAUUAAAAAAAGACUGUUAUAAUGGUGUACAACAGAGGAUUGAGCAUCA
B12: chr5:134606522:134606623:-|3pUTR|ENSG00000152700|msi1_unk|total|mutant (ssRNA)
RNA: GGGAGUUCUACAGUCCGACGAUCAACUAUAAACCAUAUUUAAAAGCUCAUCAUGUUAAAUUUUUUAUGUACUUUUCUGGAACCCGUUUUUAAAUUUCCGAUUAUAUGUCCACCUAUCUUAAGUGUACAGUUAAUAAUCCGCUUCAACAGAGGAUUGAGCAUCA
B13: chr5:134606522:134606623:-|3pUTR|ENSG00000152700|msi1_unk|FALSE|overlapping (ssRNA)
RNA: B12 RNA with C83U, C84A, C97U, C98A, C138U, C139A
B14: chr9:14618660:14618761:-|3pUTR|ENSG00000175893|msi1|FALSE|unique (ssRNA)
RNA: GGGAGUUCUACAGUCCGACGAUCUUAGCUUUCCACAGGGAUUUCUUGAAAUGCUUUUGUUAUUAAACUCAAAAGGCAGUGAUUAGGAUGAAAUAAUUGUACAUAAUUUAUUUUAGUACUGACAGUGUUACAGAUUCUAAUUUACAACAGAGGAUUGAGCAUCA
B15: chr4:110049619:110049852:-|3pUTR|ENSG00000170522|msi1|FALSE|unique (ssRNA)
RNA: GGGAGUUCUACAGUCCGACGAUCUUGUUCAAUGUGACAUAAUAGUAUUAUAAUUGGUUAAGUAGCUUAAUGAUUAGGCAAACUAGAUGAAAAGAUUAGGGGCUUCCACACUGCAUAGAUUACACGCACAUAGCCACGCAUACACAACAGAGGAUUGAGCAUCA
B16: ENSG00000070961:be:win_6101|3pUTR|ENSG00000070961|bound_else_gene|NA|bound_elsewhere_windowed (ssRNA)
RNA: GGGAGUUCUACAGUCCGACGAUCUAAAGAUCUUGGAUCCCAUUAUAUAGUAUGUAUAGCUGAAAUCUGUAAUUCAAUCACUUUUUCUCUUUUAUCCUCUAACCAAAAAAUUGUUUAAUUUUGCAUCCCAAAUGUUUUUAAUCUCAACAGAGGAUUGAGCAUCA

Target: T1, UNK ZnF1-6 (called full-length) (human, UniProt Q9C0B0 30-357)
T1 sequence: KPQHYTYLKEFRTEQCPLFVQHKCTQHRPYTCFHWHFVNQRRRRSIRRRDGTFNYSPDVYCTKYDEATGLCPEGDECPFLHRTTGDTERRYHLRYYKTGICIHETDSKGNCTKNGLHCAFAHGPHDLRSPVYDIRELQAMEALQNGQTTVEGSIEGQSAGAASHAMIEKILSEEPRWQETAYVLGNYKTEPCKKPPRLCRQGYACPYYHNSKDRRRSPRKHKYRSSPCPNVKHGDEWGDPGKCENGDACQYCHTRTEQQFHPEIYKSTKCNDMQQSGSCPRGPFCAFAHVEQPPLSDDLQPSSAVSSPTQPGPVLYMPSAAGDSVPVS
Experiment: nsRBNS (natural sequence RNA bind-n-seq); RBNS binding buffer (assumed for nsRBNS): 25 mM Tris pH 7.5, 150 mM KCl, 3 mM MgCl2, 0.01% Triton X-100, 500 ug/ml BSA, 20 U/ml SUPERase-In, 4 C; UNK is unkempt and MSI1 is Musashi-1; names of the RNAs are library labels; protein concentration not given here; high values mean tight binding

In order of rising binding signal:
1. B6  0.446 enrichment R
2. B2  0.591 enrichment R
3. B11  0.932 enrichment R
4. B14  0.961 enrichment R
5. B3  1.01 enrichment R
6. B4  1.32 enrichment R
7. B12  2.06 enrichment R
8. B10  2.11 enrichment R
9. B9  2.14 enrichment R
10. B1  2.85 enrichment R
11. B5  3.07 enrichment R
12. B8  5.79 enrichment R
13. B7  13.9 enrichment R
14. B15  14.6 enrichment R
15. B13  25.7 enrichment R
16. B16  39 enrichment R
